The results in this text go back to PubChem BioAssay (NCATS).

Records with an inconclusive call do not appear. Activity calls are given as the source filed them. Unless noted, the call rests on the fitted dose curve; in most records, active means well fitted curve in the direction sought with a large enough effect; inconclusive means small, poorly fitted or top-dose-only effect, or another doubt; inactive means no such curve, though single readings can be large; an effect the other way counts as inactive or inconclusive.

The target of test [1] is DNA repair nuclease/redox regulator APEX1 (Homo sapiens) (UniProt P27695). As to the kind of experiment: qHTS Validation Assay for Inhibitors of the Human Apurinic/apyrimidinic Endonuclease 1 (APE1) (AID 1705;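 further: TAMRA fluorescence gain over two minutes as APE1 cuts a quenched THF abasic duplex; series mostly up to about 57 µM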). The gist of the method: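 Activity read as rising fluorescence (598 nm emission, 525 nm excitation) from incision of a TAMRA/BHQ-2 duplex carrying a THF abasic site (50 nM). Compound and enzyme sat 15 min at RT before substrate start; signal change between first and third 60-s reads.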
On the technique in general: Quantitative high-throughput screening tests each substance at several concentrations.

Test [2] addresses Endonuclease 4 (Escherichia coli (strain K12)) (UniProt P0A6C1). Kind of test: Counterscreen for APE1 Inhibitors: qHTS Validation Assay for Inhibitors of Endonuclease IV (AID 1708). The gist of the method:
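E. coli EndoIV at 2 nM final, preincubated 15 min at room temperature with compound, then 50 nM TAMRA/BHQ-2 THF abasic-site duplex added. Buffer: 50 mM Tris-HCl pH 7.5, 50 mM NaCl, 2 mM MgCl2, 1 mM DTT, 0.01% Tween-20. Kinetic fluorescence increase, third minus first read.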

Test [3] is described as follows: qHTS for differential inhibitors of proliferation of Plasmodium falciparum line 7G8 (AID 1815).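 Further: parasite growth measured after three days of incubation.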 Further: potency means the concentration at half of the fitted maximal effect.
Test [4] in a line: qHTS for differential inhibitors of proliferation of Plasmodium falciparum line 3D7 (AID 1876). Further: potency means the concentration at half of the fitted maximal effect.
The nature of test [5]: qHTS for differential inhibitors of proliferation of Plasmodium falciparum line Dd2 (AID 1882). Further: nearly all actives have a fitted effect of over 65% in size. Further: potency means the concentration at half of the fitted maximal effect. As to conditions: Potency: Plasmodium falciparum Dd2 proliferation inhibition. An outline of the steps: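 Dd2-infected erythrocytes (0.3% parasitemia, 2.5% hematocrit final) incubated with compound 72 h at 37 C, 5% CO2; lysed with saponin/Triton buffer containing SYBR Green I, incubated overnight in the dark, then read by fluorescence (485/535 nm). Normalized to 0.29 uM artemisinin and DMSO.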

A short description of test [6]: qHTS for differential inhibitors of proliferation of Plasmodium falciparum line W2 (AID 1883).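 Further: parasites grown with compound for 72 h before lysis and staining.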 Further: potency means the concentration at half of the fitted maximal effect. As to conditions: Potency: Plasmodium falciparum W2 proliferation inhibition.
Test [7] addresses Ferritin light chain (Equus caballus) (UniProt P02791). Kind of test: qHTS Validation Assay for Identification of Novel General Anesthetics (AID 2323). Further: series mostly up to about 77 µM. An outline of the steps: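 Competitive displacement of the profluorescent anesthetic 1-AMA (50% saturated, PBS) from 10 uM apoferritin, 10 min, room temperature. Activity is normalized 380/535 nm fluorescence; concentration-response fitted with a four-parameter Hill equation.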

For test [8], the target named is ATP-dependent DNA helicase Q1 (Homo sapiens) (UniProt P46063). Kind of test: qHTS Validation Assay for Inhibitors of RecQ-Like Dna Helicase 1 (RECQ1) (AID 2353). An outline of the steps:
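50 nM RECQ1T1 preincubated 15 min with compound in Tris pH 8.0 buffer with MgCl2, DTT, Tween-20 and 2.5 ug/ml poly(dI-dC); started with 200 nM TAMRA/BHQ-2 forked duplex and 2 mM ATP. Unwinding read as fluorescence (525/598 nm), two reads 2 h apart.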

Test [9] can be described thus: Cytometric Cell-Based qHTS for Inhibitors of the mTORC1 Signaling Pathway in MEF (Tsc2-/-, p53-/-) Cells (AID 2660). Further: potency means the concentration at half of the fitted maximal effect. An outline of the steps:
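Readout: Alexa-488 phospho-rpS6 (Ser235/236) intensity divided by PI intensity, thresholded against 7.5 nM rapamycin wells and reported as % positive cells. PI cell count served as the viability measure. Compound exposure was 24 hrs at 37 degree Celsius.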

The nature of test [10]: High Content Imaging Cell-Based qHTS for Inhibitors of the mTORC1 Signaling Pathway in MEF (Tsc2-/-, p53-/-) Cells (AID 2666). The gist of the method: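 Phospho-rpS6 (Ser235/236) immunofluorescence, normalized and scored as % positive cells using rapamycin and DMSO controls, was read in empty-vector Tsc2-/-, p53-/- MEFs after 24 h compound exposure at 37 C; propidium iodide counted cells.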

Test [11] can be described thus: High Content Imaging Cell-Based qHTS for Inhibitors of the mTORC1 Signaling Pathway in MEF Cells (AID 2667).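 Further: Tsc2-/- p53-/- MEFs stably re-expressing wild-type Tsc2 exposed 24 h; series mostly up to about 38 µM.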 An outline of the steps:
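WT MEFs (Tsc2-/-, p53-/- re-expressing Tsc2), in DMEM + 10% FBS, were treated with compound for 24 h at 37 C. Cells were then fixed and stained for phospho-rpS6 Ser235/236 with propidium iodide as cell count. Values are % positive cells, with thresholds set against rapamycin-treated cells.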

Test [12] in a line: Cytometry Cell-Based qHTS for Inhibitors of the mTORC1 Signaling Pathway in MEF cells (AID 2668).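 Further: Tsc2-/- p53-/- mouse embryonic fibroblasts stably re-expressing wild-type Tsc2; percent cells positive for phospho-rpS6 Ser235/236 relative to propidium iodide stain; series mostly up to about 38 µM.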 The gist of the method: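 Phospho-rpS6 (Ser235/236) immunofluorescence over PI signal, scored as % positive cells using thresholds from 7.5 nM rapamycin and DMSO wells, after 24 h compound exposure of WT-Tsc2-rescued Tsc2-/-, p53-/- MEFs. PI cell count recorded for viability.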
Test [13] in a line: Validation screen for inhibitors of Lassa infection (AID 463096; calls by dose curve; further: potency means the concentration at half of the fitted maximal effect).
The nature of test [14]: Validation screen for small molecules that induce DNA re-replication in MCF 10A normal breast cells (AID 463097). Further: nearly all actives have a fitted effect of over 60% in size. An outline of the steps: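 Read-out is Hoechst total nuclear intensity by fluorescence scanning imager, flagging increased high-DNA-content nuclei. Compounds were incubated with MCF 10A cells for 48 hr (37 C, 5% CO2) before 40 min staining.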
Test [15] in a line: Counterscreen for APE1 Inhibitors: Fluorescent Dye Displacement Validation Assay (AID 1707). An outline of the steps:
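Thiazole Orange displacement from dsDNA: 250 nM ThO with 50 nM TAMRA-labelled abasic-site (tetrahydrofuran) duplex in 50 mM Tris-HCl pH7.5, 50mM NaCl, 2 mM MgCl2, 0.01% Tween-20. Loss of endpoint fluorescence (ex 480 nm, em 540 nm) flags DNA binders.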

A short description of test [16]: qHTS for differential inhibitors of proliferation of Plasmodium falciparum line GB4 (AID 1816).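 Further: parasite growth measured after 72 h incubation.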 Further: potency means the concentration at half of the fitted maximal effect. The following applies: Potency: Plasmodium falciparum GB4 proliferation inhibition.
Test [17] can be described thus: qHTS for differential inhibitors of proliferation of Plasmodium falciparum line D10 (AID 1877).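 Further: parasites grown with compound for 72 h before DNA staining.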 Further: potency means the concentration at half of the fitted maximal effect.
Test [18] in a line: qHTS for differential inhibitors of proliferation of Plasmodium falciparum line HB3 (AID 1886).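 Further: parasites grown with compound for 72 h before SYBR Green readout.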 Further: potency means the concentration at half of the fitted maximal effect. The following applies: Potency: Plasmodium falciparum HB3 proliferation inhibition.
Test [19] concerns the target Ubiquitin carboxyl-terminal hydrolase 2 (Homo sapiens) (UniProt O75604). Kind of test: qHTS Validation Assay for Inhibitors of Ubiquitin-specific Protease USP2a Using CHOP2 as the Reporter (AID 463106). The gist of the method: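 USP2 core (10 nM final) was preincubated with compound 30 min at RT in pH 8.0 Tris/CaCl2/beta-ME/CHAPS buffer. Ub-CHOP2 and reporter substrate (25 nM final each) were then added, with fluorescence (Ex 485/Em 531) read after 60 min. Data were normalized to NEM full inhibition and fitted to concentration-response curves.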

A short description of test [20]: qHTS Assay for Identification of Small Molecule Inducers of Hypoxia Response (AID 2120; active means well fitted curve in the direction sought with a large enough effect in the signal ratio, with a control signal flat, not every such curve was filed as active; the % refers to the signal ratio). An outline of the steps: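 HRE-bla ME-180 cells in Opti-MEM with 0.5% dialyzed FBS, pre-plated 4-5 h, then compound titration for 17 h at 37 degrees Celsius. CCF4 loaded 2.5 h at room temperature; 460/530 nm ratio gave %Activity and AC50 for induction.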

Ferritin light chain (Equus caballus), sequence (P02791 2-175 limits assumed): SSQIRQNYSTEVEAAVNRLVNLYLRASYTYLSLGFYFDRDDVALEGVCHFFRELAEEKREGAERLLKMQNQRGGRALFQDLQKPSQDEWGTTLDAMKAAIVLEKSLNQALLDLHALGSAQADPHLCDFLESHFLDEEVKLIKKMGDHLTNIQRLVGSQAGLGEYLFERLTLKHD
ATP-dependent DNA helicase Q1 (Homo sapiens), sequence (P46063 whole entry, looked up): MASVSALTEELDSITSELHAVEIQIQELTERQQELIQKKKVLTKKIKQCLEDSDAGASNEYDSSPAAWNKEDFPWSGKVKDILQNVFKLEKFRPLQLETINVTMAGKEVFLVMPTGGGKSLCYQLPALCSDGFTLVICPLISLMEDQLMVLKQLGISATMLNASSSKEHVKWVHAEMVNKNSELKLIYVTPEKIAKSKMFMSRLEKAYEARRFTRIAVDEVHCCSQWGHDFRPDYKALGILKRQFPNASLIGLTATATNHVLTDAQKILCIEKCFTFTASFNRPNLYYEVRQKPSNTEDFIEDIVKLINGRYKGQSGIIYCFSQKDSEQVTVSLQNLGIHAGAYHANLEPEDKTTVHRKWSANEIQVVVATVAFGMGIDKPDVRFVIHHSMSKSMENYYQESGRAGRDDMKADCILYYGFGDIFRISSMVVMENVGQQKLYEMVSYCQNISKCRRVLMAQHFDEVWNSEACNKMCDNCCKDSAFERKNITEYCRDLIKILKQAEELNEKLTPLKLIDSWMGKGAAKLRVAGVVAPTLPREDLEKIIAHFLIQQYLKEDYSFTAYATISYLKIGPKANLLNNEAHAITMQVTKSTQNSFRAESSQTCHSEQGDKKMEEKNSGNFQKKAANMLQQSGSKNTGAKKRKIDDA
Ubiquitin carboxyl-terminal hydrolase 2 (Homo sapiens), sequence (O75604 whole entry, looked up): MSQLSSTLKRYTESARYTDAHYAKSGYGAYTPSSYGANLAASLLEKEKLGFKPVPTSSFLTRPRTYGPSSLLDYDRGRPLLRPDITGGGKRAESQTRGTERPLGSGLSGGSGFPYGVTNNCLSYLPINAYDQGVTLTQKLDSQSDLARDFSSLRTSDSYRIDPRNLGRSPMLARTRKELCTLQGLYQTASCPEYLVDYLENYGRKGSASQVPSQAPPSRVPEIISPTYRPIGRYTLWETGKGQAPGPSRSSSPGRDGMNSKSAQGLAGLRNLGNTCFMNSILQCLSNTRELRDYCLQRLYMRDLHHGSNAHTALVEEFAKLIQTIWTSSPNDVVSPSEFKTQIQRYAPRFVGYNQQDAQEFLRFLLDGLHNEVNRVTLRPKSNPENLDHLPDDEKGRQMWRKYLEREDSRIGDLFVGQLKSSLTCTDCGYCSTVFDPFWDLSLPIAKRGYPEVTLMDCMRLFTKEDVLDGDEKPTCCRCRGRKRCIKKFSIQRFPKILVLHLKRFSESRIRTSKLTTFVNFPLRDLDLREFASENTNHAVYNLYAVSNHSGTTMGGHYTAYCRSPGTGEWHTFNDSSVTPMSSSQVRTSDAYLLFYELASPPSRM
DNA repair nuclease/redox regulator APEX1 (Homo sapiens), sequence (P27695 whole entry, looked up): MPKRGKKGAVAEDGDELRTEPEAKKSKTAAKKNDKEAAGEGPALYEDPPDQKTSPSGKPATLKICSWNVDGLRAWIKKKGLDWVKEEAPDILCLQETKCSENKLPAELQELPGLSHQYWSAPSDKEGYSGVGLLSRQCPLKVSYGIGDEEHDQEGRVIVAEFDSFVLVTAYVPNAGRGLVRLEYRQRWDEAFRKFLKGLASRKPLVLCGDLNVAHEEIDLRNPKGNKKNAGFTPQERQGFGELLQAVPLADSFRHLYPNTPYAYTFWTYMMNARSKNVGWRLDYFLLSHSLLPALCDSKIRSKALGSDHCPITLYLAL

Take `NC1CCc2cc(O)c(O)cc2C1` (stereo unspecified): the Potency entry in test [1], in test [2], in [3], in test [4], in test [5] and in test [9] was “inactive” each time. For the same molecule, the Potency result in [10], in test [11], in test [12], in [13] and in [14] was “inactive” in each case. Also, the Potency in test [6] was 14.1 µM (active). Moreover, the outcome in test [7] and in [8] was inactive.

For `NC(=NCCC[C@H](N)C(=O)O)N[N+](=O)[O-]`, the Potency result in test [15], in [2], in test [3], in test [16], in [4] and in [17] was “inactive” each time. For the same molecule, the Potency entry in [5], in test [6], in test [18], in [9], in test [10] and in test [11] was “inactive” throughout. The Potency entry in test [12], in test [13] and in test [14] was “inactive” each time. Besides, the outcome in [7] and in test [8] was inactive.

As for `CN[C@@H](C)[C@H](O)c1ccccc1`, the Potency entry in test [15] and in test [2] was “inactive” in each case. Moreover, the Potency in test [3] was 12.6 µM (active); in test [16], 10 µM (active); in [13], 10 µM (active). The result in test [7] and in [8] was inactive.

On to `Cc1nccc2c1[nH]c1ccccc12`, for which the Potency result in test [15], in [2], in test [5], in test [9], in [10] and in test [11] was “inactive” throughout. Further, the Potency entry in test [12], in test [13] and in test [14] was “inactive” each time. For the same molecule, the Potency in test [3] is 14.1 µM (active); in [16], 12.6 µM (active); in test [6], 10 µM (active); in test [18], 11.2 µM (active). Besides, in test [8], the outcome was inactive.

Regarding `O=C(O)Cc1cnc[nH]1`, the Potency result in test [15], in test [3], in [16], in [4], in test [17] and in test [5] was “inactive” in each case. The Potency entry in test [6], in test [18], in test [9], in [10], in [11] and in test [12] was “inactive” each time. Further, the Potency entry in [13], in [14] and in test [19] was “inactive” each time. Further, the molecule was classed as inactive in test [7] and in [8].

On to `O=[N+]([O-])c1c(Cl)c(Cl)cc(Cl)c1Cl`, for which the molecule was classed as inactive in [20].

Consider `O=C(Cc1ccc(Cl)c(Cl)c1)N1CCCCC1CN1CCCC1` (stereo unspecified), for which the Potency entry in test [15], in [2], in [9], in test [10], in [11] and in test [12] was “inactive” throughout. Moreover, the Potency entry in test [13] and in test [14] was “inactive” each time. The Potency in test [3] is 5.01 µM (active); in test [4], 12.6 µM (active); in test [5], 7.94 µM (active); in test [6] it was 2 µM (active). The molecule was called inactive in test [7] and in test [8].

As for `Oc1ccc2c3c1O[C@H]1c4[nH]c5c(c4C[C@@]4(O)[C@@H](C2)N(CC2CC2)CC[C@]314)C[C@@]1(O)[C@H]2Cc3ccc(O)c4c3[C@@]1(CCN2CC1CC1)[C@H]5O4`, the Potency entry in test [15], in [9], in [10], in test [11], in [12] and in [13] was “inactive” each time. The Potency entry in test [14] was “inactive”. For the same molecule, the Potency in test [16] is 15.8 µM (active); in test [4], 11.2 µM (active); in [17], 10 µM (active); in test [6], 12.6 µM (active); in [18], 12.6 µM (active). In addition, the outcome in test [7] and in [8] was inactive.

Take `C[C@]12N[C@H](Cc3ccccc31)c1ccccc12`: the Potency entry in test [15], in test [2], in test [4], in test [17], in test [18] and in test [9] was “inactive” in each case. Also, the Potency entry in [10], in test [11], in test [12], in test [13] and in test [14] was “inactive” each time. The results for the Potency in [16], in test [5] and in [6] were 1.78 µM (active), 7.08 µM (active) and 1.58 µM (active), respectively. Further, the molecule was classed as inactive in test [7] and in test [8].

`CC(=O)[C@H]1CCC2C3CC[C@H]4C[C@H](O)CC[C@]4(C)C3CC[C@@]21C` (stereo partly specified): the Potency entry in test [15], in test [2], in test [5], in test [9], in test [10] and in test [11] was “inactive” throughout. For the same molecule, the Potency entry in [12], in [13] and in [19] was “inactive” each time. Also, the results for the Potency in test [3] and in test [6] were 14.1 µM (active) and 10 µM (active), respectively. Moreover, the molecule was called inactive in [7] and in [8].

As to `CN[C@@H]1C[C@@H](c2ccc(Cl)c(Cl)c2)c2ccccc21`, the Potency result in test [15], in [2] and in [19] was “inactive” each time. In addition, the Potency is 12.6 µM (active) in test [4], 12.6 µM (active) in test [5] and 18.5 µM (active) in test [9]. For the same molecule, the call in test [8] was inactive.

For `CS(=N)(=O)CC[C@H](N)C(=O)O` (stereo partly specified), the Potency entry in [15], in [3], in test [16], in [4], in test [17] and in [5] was “inactive” throughout. Further, the Potency entry in [6], in test [18], in test [9], in test [10], in test [11] and in test [12] was “inactive” each time. The Potency result in [13] and in test [14] was “inactive” throughout. Besides, the molecule was called inactive in test [7] and in [8].

For `C#CCOC(=O)C1=CCCN(C)C1`, the Potency result in test [15], in test [5], in test [9], in test [10], in test [11] and in [12] was “inactive” each time. Moreover, the Potency entry in test [13] and in test [14] was “inactive” each time. For the same molecule, the results for the Potency in test [4] and in test [6] were 12.6 µM (active) and 15.8 µM (active), respectively. Besides, the molecule was classed as inactive in [7] and in test [8].

With `OCCCBr`, the molecule was classed as inactive in test [20].

As to `Nc1ccc(Sc2ccc(N)cc2)cc1`, the molecule was classed as inactive in [20].

Turning to `NC(CCP(=O)(O)O)C(=O)O` (stereo unspecified), the Potency result in test [15], in [3], in [16], in test [4], in test [17] and in test [5] was “inactive” in each case. The Potency result in [6], in test [18], in [9], in test [10], in [11] and in [12] was “inactive” in each case. Moreover, the Potency result in test [13], in [14] and in test [19] was “inactive” throughout. In addition, the outcome in test [7] and in test [8] was inactive.
